Screening data as filed in PubChem.
MCF10A rerep – DNA re-replication induction in MCF 10a cells; MCF 10A DNA re-replication, Hoechst nuclear intensity, 48 h; AID 624296; 350,000 tested, 2.9% active; Potency, µM (highest dose often 46.1 µM), inactives show at the top dose activity, positive = re-replication, most hits filed as activators; also: % of control where 0% means no effect; nearly all actives have a fitted effect of over 50% in size
SW480 rereplic – induces DNA re-replication in SW480 colon adenocarcinoma cells; SW480 DNA re-replication, Hoechst DNA content imaging, 48 h; Potency, µM (highest dose often 46.1 µM), for inactives: at the top dose re-replication activation, usual class: activators; 340,000 tested, 1.8% active; AID 624297; also: % of control where 0% means no effect; nearly all actives have a fitted effect of over 55% in size
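First, 250 cells per well were seeded. Next, compound or vehicle (23 nL) was pinned in, plates sat 48 hr at 37 C. Finally Hoechst was added for 40 min before fluorescence scanning.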
ELG1 DNA repair – ELG1-dependent DNA repair inhibition | HEK293T ELG1-luciferase reporter, luminescence, 16 h; DNA damage induced by 5-fluorouridine | Potency, µM (doses to about 46.1 µM), without a hit: top-dose activity change, negative = inhibition, usual class: inhibitors | 330,000 tested, 2.3% active; also: % is scaled to controls: 0 for no effect and ±100 for the full control effect; nearly all actives have a fitted effect of over 55% in size
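Step one: seed 2,000 cells per well. Step two: pin-transfer compound or DMSO alongside 5-fluorouridine. Step three: incubate 16 hr, 37 °C, 5% CO2. Step four: add ONE-Glo, wait 30 min, read luminescence.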
KB-V1 MDR tox – kills drug-selected multidrug resistant KB-V1 cells; AID 1347076; 400,000 tested, 3.4% active; Potency, µM (top dose mostly 46.1 µM), actives largely listed as cytotoxic; KB-V1 MDR cells viability, CellTiter-Glo, 72 h; also: % is scaled to controls: 0 for no effect and ±100 for the full control effect; nearly all actives have a fitted effect of over 60% in size
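qHTS viability screen in drug-selected KB-V1 MDR cells: 72 h compound treatment at 37 degrees C, ATP luminescence end point.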
KB-3-1 cytotox – KB-3-1 parental cell cytotoxicity; 400,000 tested, 1.4% active; Potency, µM (doses to about 46.1 µM), actives largely listed as cytotoxic; KB-3-1 viability, CellTiter-Glo ATP luminescence, 72 h; AID 1347075; also: % is scaled to controls: 0 for no effect and ±100 for the full control effect; nearly all actives have a fitted effect of over 60% in size
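Using CellTiter-Glo luminescence, growth of non-resistant KB-3-1 adenocarcinoma cells is assessed 72 h after pin-tool compound addition at 37 °C. Normalized responses across the concentration series yield fitted curves.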
* = called active by the depositor; i = inactive; u = inconclusive; x = no result shown; [ ] = another dose, or the depositor's remark. Only some compounds are listed: those with a hit (about 8.1% of all), similar ones and a draw of the others. Calls follow the shape of the dose curve; as a rule, active = well fitted curve in the direction sought with a large enough effect; inconclusive = small, poorly fitted or top-dose-only effect, or another doubt; inactive = no such curve, though single readings can be large; an effect the other way counts as inactive or inconclusive. Potency is read from the fitted curve at half-maximal effect.

SMILES | MCF10A rerep | SW480 rereplic | ELG1 DNA repair | KB-V1 MDR tox | KB-3-1 cytotox
CCCNc1ccc(C(=O)OCC)cc1[N+](=O)[O-] | 4% | 0% | u | 13µM* | 16µM*
COc1ccc(N(CC(O)Cn2c3ccccc3c3ccccc32)S(=O)(=O)c2ccccc2)cc1 (stereo not given) | 5% | u | -11% | 23µM* | u
Cc1[nH]c(=O)[nH]c(=O)c1S(=O)(=O)N1c2ccc(F)cc2CCC1C (stereo not given) | 14% | -13% | 19% | i | i
Cc1cnc(C)c(N2CCN(Cc3nc(-c4ccc(C)o4)oc3C)CC2)n1 | 2% | u | -19% | u | i
COc1ccc([C@@H]2C[C@@H](c3ccccc3)Oc3cc(OC)cc(OC)c32)cc1 | 14% | -2% | 1% | i | i
CCOC(=O)c1c[nH]c(=S)n1C | -5% | -6% | u | i | i
CC(=O)Cc1nsc(NC(=O)c2ccc(-c3cccc(C(F)(F)F)c3)o2)n1 | 13µM* | u | 4% | 5.8µM* | u
CCOc1ccccc1NC(=O)CC1Nc2cc(C)c(C)cc2NC1=O (stereo not given) | 18µM* | u | u | u | i
O=C1C(Cc2ccc(F)cc2)SC(=Nc2ccccc2)N1c1ccccc1 (stereo not given) | 23% | x | 2% | u | i
COc1ccc(NS(=O)(=O)c2cc(NC(=O)Cc3cccs3)ccc2C)cc1 | 16µM* | u | u | i | i
CC(C)(C)NC(=O)c1ccc(COc2ccc(Cl)cc2Cl)o1 | u | 6% | u | 13µM* | u
CNC(=O)c1nnsc1S(=O)(=O)c1ccc(Cl)cc1 | 1.5µM* | 1µM* | u | i | u
COc1cccc(C(=O)CSc2nnc(-c3cc(OC)c(OC)c(OC)c3)o2)c1 | 1% | -7% | 21µM* | i | i
CCOc1cc(N2CCOCC2)c(OCC)cc1NC(=O)Cc1cccc2ccccc12 | 15% | -1% | 18µM* | u | i
O=C(NC(NC1CCS(=O)(=O)C1)C(Cl)(Cl)Cl)c1cccc(Cl)c1 (stereo not given) | 0% | 1% | 3% | 23µM* | i
COc1ccc(/C=C/C(=O)c2ccc(O)cc2)cc1CN1CCOCC1 | u | u | -31% | u | 16µM*
COc1ccc(C(=O)c2sc3nc(C)cc(-c4cccs4)c3c2N)cc1OC | 5.2µM* | u | u | u | i
COC(=O)c1ccccc1-c1ccc(C(c2c(C)[nH][nH]c2=O)c2c(C)[nH][nH]c2=O)o1 | 14µM* | 26% | -3% | u | u
CCOC(=O)C1(C)C=C(Nc2cccc(C(=O)O)c2)C(=O)N1c1ccccc1 (stereo not given) | x | x | x | i | i
C=CCOc1nc2c(c(=O)n(C)c(=O)n2C)n1Cc1ccccc1 | -1% | u | u | 8.2µM* | u
COc1cc(OC)c(N(C)S(=O)(=O)c2cccc(C(=O)OCC(=O)N3CCOCC3)c2)cc1Cl | 7% | -2% | u | u | i
COc1ccc(C(=O)CC(=O)C(=O)Nc2ccccc2)cc1 | 7% | u | u | i | i
COc1ccc(C2c3[nH]c4ccccc4c3C[C@H]3C(=O)N(C4CCN(Cc5ccccc5)CC4)CC(=O)N23)cc1OC (stereo not given in full) | u | 18µM* | -7% | i | u
Cc1nn(-c2ccccc2)c2sc(C(=O)NNC(=O)COc3cccc4ccccc34)cc12 | 23µM* | u | -12% | 18µM* | u
CCOc1ccccc1NC(=O)c1ccc(F)c(S(=O)(=O)N2CCC3(CC2)OCCO3)c1 | -4% | -1% | 21µM* | i | i
SMILES | MCF10A rerep | SW480 rereplic | ELG1 DNA repair | KB-V1 MDR tox | KB-3-1 cytotox
CC(C)CNc1nc2c(c(=O)n(C)c(=O)n2C)n1Cc1cccc(Br)c1 | -16% | -1% | u | i | i
COc1cc(C(=O)NS(=O)(=O)c2ccccc2C)ccc1Cc1cn(C)c2ccc(NC(=O)OC3CCCC3)cc12 | 21µM* | 1% | x | x | x
O=[N+]([O-])c1cccc(-c2ccc(C(=S)N3CCN(c4ccccc4)CC3)o2)c1 | u | -13% | 0% | i | i
COc1ccc(C=O)cc1OS(=O)(=O)c1ccc(NC(C)=O)cc1 | u | 18µM* | u | i | i
CCCN(C(=O)c1cn(C)c(=O)c2ccccc12)c1ccccc1C | 21% | -3% | 17% | i | i
COc1ccc(-c2nc3ccccc3o2)cc1NC(=O)COc1c(C)cc(Cl)cc1Cl | x | x | x | i | u
c1coc(-c2nn3c(Cn4nnc5ccccc54)nnc3s2)c1 | u | -8% | 13% | 13µM* | i
CCOc1ccc(C(=O)c2cc([N+](=O)[O-])ccc2N2CCOCC2)cc1 | u | 0.058µM* | -3% | u | 0.029µM*
OCCN1CCN(C2CCC(c3ccc(F)cc3)c3ccc(F)cc32)CC1 (stereo not given) | 21µM* | u | x | u | u
COc1ccc(S(=O)(=O)c2c(O)c3ccc(C(=O)Nc4ccccc4F)cc3[nH]c2=O)cc1 | -3% | -22% | 0% | i | i
Cc1cccc(NC(=O)CC2C(=O)NCCN2C(=S)Nc2ccccc2)c1 (stereo not given) | 16µM* | -1% | 10% | i | i
COc1ccc(N2CC(C(=O)N3CCOCC3)CC2=O)cc1 (stereo not given) | -14% | -8% | 22% | i | i
Cc1cc(=O)[nH]c(N/N=C/c2cc(C)n(-c3ccccc3)c2C)n1 | 4% | u | u | i | i
CCOC(=O)c1oc2ccccc2c1NC(=O)COc1ccc(F)cc1 | u | -3% | 14% | 8.2µM* | i
O=C1N[C@@H](Cc2ccccc2)COC(=O)[C@@H](Cc2ccc(F)cc2)C/C=C\C[C@@H]1CC(=O)N(CCO)Cc1ccccc1 | 23µM* | u | u | u | u
COc1ccc(NC(=O)CSc2nc3c(cc2C#N)CN(C)CC3)cc1 | -2% | -6% | x | i | i
CCC(=O)Nc1ccc(S(=O)(=O)N2CCCCC2)cc1OC | 28% | -8% | -8% | i | i
CCN(CC)c1ccc(C(NC(=O)C(C)C)c2ccc3cccnc3c2O)cc1 (stereo not given) | x | x | x | u | i
CCCCNS(=O)(=O)c1ccc(NC(=O)C(Sc2ccccc2)c2ccccc2)cc1 (stereo not given) | u | u | 18µM* | u | u
C/C(=C(\C#N)C(=O)NCc1ccccc1)N(C)C | -4% | -7% | 14% | i | i
Cc1ccc(CN2C(=O)N/C(=C\c3ccc(-c4ccc(C(=O)O)cc4C)o3)C2=O)cc1 | u | 7.3µM* | -1% | i | i
CCS(=O)(=O)c1ccccc1C(=O)NC1CCCc2ccccc21 (stereo not given) | -13% | -6% | -3% | i | i
CC(C)c1c(C(=O)N/N=C/c2cccc(OCc3ccccc3)c2)nnn1-c1nonc1N | 16µM* | -17% | -19% | i | i
O=C(O)c1ccc(N/N=C/c2cc3ccccc3nc2Cl)cc1 | 8.2µM* | u | u | i | i
